From PubChem
12-LOX inh – Primary qHTS assay for inhibitors of human arachidonate 12S-lipoxygenase (ALOX12): Round 2. purified 12hLO, xylenol orange hydroperoxide absorbance. Potency, µM (top dose mostly 108 µM), for inactives: at the top dose activity change, negative = inhibition, usual class: inhibitors. hit rate 1.1% among 580,000. AID 1671190, 2021; note: % is set by controls: 0 for no effect and ±100 for the full control effect
Target sequence (P18054 whole entry, looked up): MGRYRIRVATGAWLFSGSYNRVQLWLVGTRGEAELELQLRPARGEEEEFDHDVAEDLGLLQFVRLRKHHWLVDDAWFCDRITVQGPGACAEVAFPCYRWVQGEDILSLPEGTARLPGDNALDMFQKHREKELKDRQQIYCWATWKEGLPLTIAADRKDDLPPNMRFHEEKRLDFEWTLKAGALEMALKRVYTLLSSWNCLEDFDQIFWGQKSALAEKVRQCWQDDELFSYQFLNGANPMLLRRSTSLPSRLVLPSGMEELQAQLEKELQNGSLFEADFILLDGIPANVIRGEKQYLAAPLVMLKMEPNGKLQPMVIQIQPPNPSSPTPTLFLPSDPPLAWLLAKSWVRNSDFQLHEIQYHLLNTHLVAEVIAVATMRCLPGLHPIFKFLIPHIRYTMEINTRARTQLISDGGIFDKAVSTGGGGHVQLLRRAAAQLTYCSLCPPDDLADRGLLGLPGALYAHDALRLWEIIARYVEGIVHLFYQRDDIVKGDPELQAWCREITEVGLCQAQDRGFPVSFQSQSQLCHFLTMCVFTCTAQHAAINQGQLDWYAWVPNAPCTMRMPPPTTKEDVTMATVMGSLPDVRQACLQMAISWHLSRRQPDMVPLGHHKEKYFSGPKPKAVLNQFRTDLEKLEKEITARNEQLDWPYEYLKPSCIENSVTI
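Purified human 12hLO (150 nM final) in 25 mM Hepes, 0.01% Triton X-100, pH 7.0 was preincubated 15 min at room temperature with compound. Then 40 uM arachidonic acid was added, 30 min. Hydroperoxide was read by Fe-XO absorbance ratio 573/405 nm.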
JMJD2A Tudor – qHTS Assay for Inhibitors of JMJD2A-Tudor Domain; Lysine-specific demethylase 4A (Homo sapiens), O75164; AlphaScreen JMJD2A-Tudor / H3K4me3 peptide binding; Potency, µM (top dose mostly 114 µM), inactives show at the highest dose activity change, negative = inhibition, usual class: inhibitors; hit rate 4.4% among 390,000; note: % is set by controls: 0 for no effect and ±100 for the full control effect; nearly all actives have a fitted effect of over 50% in size
G9a inh – qHTS Assay for Inhibitors of Histone Lysine Methyltransferase G9a. Histone-lysine N-methyltransferase EHMT2 (Homo sapiens), Q96KQ7. G9a H3K9 monomethylation, AlphaScreen, 2 h. Potency, µM (top dose mostly 102 µM), for the others: at the top dose activity, negative = inhibition, most hits filed as inhibitors. hit rate 8.8% among 350,000; note: % is set by controls: 0 for no effect and ±100 for the full control effect; nearly all actives have a fitted effect of over 75% in size
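Using a bead-based AlphaScreen, monomethylated H3K9 product from 2 h room-temperature reactions (G9a 20 nM, peptide 500 nM, SAM 20 uM) was detected with 0.5 ug/mL rabbit anti-H3K9me1 antibody.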
BAZ2B inh – qHTS Assay for Inhibitors of BAZ2B | Bromodomain adjacent to zinc finger domain protein 2B (Homo sapiens), Q9UIF8 | Potency, µM (series often up to 114 µM), for inactives: at the highest dose activity change, negative = inhibition, actives largely listed as inhibitors | AID 504333, 2011 | AlphaScreen BAZ2B-H3K14Ac peptide displacement | hit rate 4.4% among 360,000; note: % is set by controls: 0 for no effect and ±100 for the full control effect; nearly all actives have a fitted effect of over 60% in size
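AlphaScreen displacement: compounds (up to 110uM) incubated 30 min at room temperature with a preformed 50 nM BAZ2B/50 nM biotinylated H3K14Ac peptide complex in PBS pH 7.4 with Tween-20. Donor and acceptor beads at 10 ug/mL final added, 20 min light-protected before reading.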
HP1b binding inh – HTS for Inhibitors of HP1-beta Chromodomain Interactions with Methylated Histone Tails | Chromobox protein homolog 1 (Homo sapiens), P83916 | AlphaScreen HP1-beta / biotin-H3K9me3 peptide binding | Potency, µM (doses to about 114 µM), for inactives: at the highest dose activity change, negative = inhibition, usual class: inhibitors | hit rate 0.56% among 390,000; note: nearly all actives have a fitted effect of over 70% in size
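AlphaScreen: HP1-beta (50 nM) preformed 30 min with biotin-H3(1-18)K9me3 peptide (50 nM) in PBS pH 7.4, 0.01% Tween-20. Compound added for 30 min at RT, then streptavidin donor/nickel chelate acceptor beads (10 ug/mL) for 30 min.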
Sfp PPTase inh – qHTS Assay for Inhibitors of Bacillus subtilis Sfp phosphopantetheinyl transferase (PPTase); hit rate 3.5% among 310,000; 4'-phosphopantetheinyl transferase ffp (Bacillus subtilis), Q9F4F7; Biochemical Sfp PPTase activity, qHTS; Potency, µM, for inactives: largest response in the series, negative = inhibition, most hits filed as inhibitors;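 note: the enzyme is Sfp with the accession as filed and its product quenches rhodamine fluorescence; 0% = enzyme reaction without inhibitor and -100% = no enzyme wells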
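After 15 min at room temperature with compound, 15 nM Sfp received 5 uM rhodamine-CoA plus 12.5 uM BHQ-2-ybbR (50 mM Hepes pH 7.6, 10 mM MgCl2). Rate came from the fluorescence difference over 30 min, ex 525/em 598 nm.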
The depositor's hits bear a star; ! = not active in a repeat; [ ] = dose if it differs, or a comment. Hits are enriched below; roughly 8.7% of the tested compounds scored in any of these assays. Calls come from the whole dose curve; as a rule, active = well fitted curve in the direction sought with a large enough effect; inconclusive = small, poorly fitted or top-dose-only effect, or another doubt; inactive = no such curve, though single readings can be large; an effect the other way counts as inactive or inconclusive. Potency is the fitted concentration of half-maximal effect.

Cc1ccc(NC2=CC(=O)C(=O)c3ccccc32)cc1 was read as 12-LOX inh -22.0%, JMJD2A Tudor inconclusive, G9a inh inconclusive, BAZ2B inh 39.8µM*, HP1b binding inh -29.2% and Sfp PPTase inh -18.7%.
For O=C(CNC(=O)c1ccc(Br)o1)Nc1ncccc1O the results were 12-LOX inh 3.4%, JMJD2A Tudor inconclusive, G9a inh 28.2µM*, BAZ2B inh 79.4µM* and HP1b binding inh 2.9%.
Screening COc1ccc(N=Cc2nc(-c3ccccc3)oc2OC(=O)c2ccccc2)cc1 returned 12-LOX inh -10.5%, JMJD2A Tudor 17.0%, G9a inh 14.2%[59 µM], BAZ2B inh 9.2%, HP1b binding inh 78.2% and Sfp PPTase inh -17.1%.
Screening Cc1oc2cc(OC(C)C(=O)Nc3ccc(N4CCOCC4)cc3)ccc2c(=O)c1-c1ccccc1 (stereo unspecified) returned 12-LOX inh 1.7%.
CCOc1ccc(C(=O)CCCC(=O)c2ccc(OCC)cc2)cc1 was read as 12-LOX inh 3.5%, JMJD2A Tudor -9.5%, G9a inh 11.1%, BAZ2B inh -15.0%, HP1b binding inh 47.0% and Sfp PPTase inh 15.1%.
`CN1CCc2cccc3c2C1Cc1ccc(O)c(O)c1-3` (stereo unspecified) gave 12-LOX inh inconclusive, JMJD2A Tudor 39.8µM*, G9a inh 1.89µM*!, BAZ2B inh inconclusive, HP1b binding inh inconclusive and Sfp PPTase inh 56.2µM*!.
CC(CCc1ccccc1)NC(=O)c1nccnc1N (stereo unspecified) was read as 12-LOX inh 12.0%.
CC1(C)CC(=O)C(C(C2=C(O)CC(C)(C)CC2=O)c2cccs2)C(=O)C1 (stereo unspecified) was read as JMJD2A Tudor -18.8%, G9a inh 44.7µM*, BAZ2B inh 3.4%, HP1b binding inh 20.6% and Sfp PPTase inh 22.4µM*.
CC1CCN(C(=O)c2ccc3c(c2NCCO)C(=O)c2ccccc2C3=O)CC1 was read as 12-LOX inh 0.0%, JMJD2A Tudor 44.7µM*, G9a inh inconclusive, BAZ2B inh 31.6µM*, HP1b binding inh inconclusive and Sfp PPTase inh -15.5%.
For CC(=O)C1=C(NC(=O)c2ccccc2F)C[C@@H]2[C@H]1C2(C)C the results were 12-LOX inh inconclusive, JMJD2A Tudor -12.8%, G9a inh 56.2µM*, BAZ2B inh -9.6%, HP1b binding inh 35.4% and Sfp PPTase inh -4.7%.
`NC(=O)c1ccc(OCc2coc(-c3cccc(F)c3)n2)cc1` gave 12-LOX inh -0.8%.
`CCC(=O)N1c2ccccc2CC1c1nc(C(C)C)no1` (stereo unspecified) gave 12-LOX inh 54.4%.
Screening COc1ccc(/C=N/n2c(-c3n[nH]c4c3CCC4)n[nH]c2=S)cc1 returned 12-LOX inh inconclusive, JMJD2A Tudor 10µM*, G9a inh 1.58µM*, BAZ2B inh -21.4%, HP1b binding inh -17.4% and Sfp PPTase inh 11.0%.
For Cn1c(SCC(=O)c2ccccc2)nnc1C1COc2ccccc2O1 (stereo unspecified) the results were 12-LOX inh 4.6%, JMJD2A Tudor -6.9%, BAZ2B inh -0.5%, HP1b binding inh 45.3% and Sfp PPTase inh 1.4%.
Screening Cc1cn(C2OC(COC(=O)c3ccccc3)C(OC(=O)c3ccccc3)C2OC(=O)c2ccccc2)c(=O)[nH]c1=O (stereo unspecified) returned 12-LOX inh 11.1%, JMJD2A Tudor -27.6%, G9a inh 15.6%[59 µM], BAZ2B inh -4.0%, HP1b binding inh 10.9% and Sfp PPTase inh -10.1%.
Cn1c(=O)c2c(-c3ccccc3Br)n(C(C)(C)C)cc2n(C)c1=O was read as 12-LOX inh -26.9%, JMJD2A Tudor -32.4%, G9a inh -32.5%[59 µM], BAZ2B inh 79.4µM* and HP1b binding inh -8.0%.
Screening O=C(CSc1nc2cc(Cl)ccc2s1)Nc1ccc(F)cc1 returned 12-LOX inh 0.1%.
Screening CCC(=O)N1C[C@@H]2C(=O)N(C)C(=O)[C@@H]2C1 returned 12-LOX inh -6.3%.
For c1ccc(-c2csc3nnc(SCc4ccc5c(c4)OCCO5)n23)cc1 the results were 12-LOX inh 23.8%, JMJD2A Tudor -12.3%, G9a inh -16.7%[59 µM], BAZ2B inh 1.0%, HP1b binding inh 24.6% and Sfp PPTase inh -4.8%.
Screening NC(=S)Nc1ccc(S(=O)(=O)c2ccc(NC(N)=S)cc2)cc1 returned 12-LOX inh 39.8µM*, JMJD2A Tudor -7.3%, G9a inh inconclusive, BAZ2B inh -32.1%, HP1b binding inh -13.4% and Sfp PPTase inh 3.2%.
`Cc1cccc(-c2nc3cc(NC(=O)c4cccc([N+](=O)[O-])c4)ccc3o2)c1` gave 12-LOX inh -16.2%.
Cc1ccc2[nH]c(C)c(CCN(Cc3cccnc3)C(=S)NC(C)(C)C)c2c1 was read as 12-LOX inh 4.5%, JMJD2A Tudor -28.1%, G9a inh -14.5%, BAZ2B inh -38.3%, HP1b binding inh -1.2% and Sfp PPTase inh -2.3%.
`Cn1nc(C(=O)N2CCC(Cc3nc(C4CC4)n[nH]3)C2)c2ccccc21` (stereo unspecified) gave 12-LOX inh 22.7%.
CCN(CC)c1ccc(NC(=O)C2CCCC2)cc1 was read as 12-LOX inh -7.5%, JMJD2A Tudor inconclusive, G9a inh 44.7µM*, BAZ2B inh inconclusive, HP1b binding inh -19.1% and Sfp PPTase inh -1.9%.
For COc1ccc(/C=C/C(=O)c2ccc([N+](=O)[O-])o2)cc1OC the results were 12-LOX inh 0.0%, JMJD2A Tudor -13.8%, G9a inh 2.8%[12.7 µM], BAZ2B inh 1.9% and HP1b binding inh 37.6%.
For COc1cccc(C2/C(=C(/O)c3ccc4c(c3)CC(C)O4)C(=O)C(=O)N2c2nnc(C)s2)c1 (stereo unspecified) the results were 12-LOX inh -19.7%, JMJD2A Tudor -34.4%, G9a inh 39.8µM*, BAZ2B inh -24.9%, HP1b binding inh 7.8% and Sfp PPTase inh 2.6%.
Screening O=[N+]([O-])c1ccc(N2CCCCC2)c(-c2nn[nH]n2)c1 returned 12-LOX inh -0.5%, JMJD2A Tudor -12.0%, G9a inh 44.7µM*, BAZ2B inh inconclusive, HP1b binding inh 18.9% and Sfp PPTase inh -4.0%.
CCCOc1ccc(N2C(=O)CC(N3CCN(c4ccccc4OC)CC3)C2=O)cc1 (stereo unspecified) was read as 12-LOX inh 311.7%, JMJD2A Tudor -12.7%, G9a inh 44.7µM*, BAZ2B inh -22.3%, HP1b binding inh 44.3% and Sfp PPTase inh 12.9%.
For Cc1cc(C(=O)CSc2ccc(F)cc2)cc(C)c1OC(=S)N(C)C the results were 12-LOX inh 4.6%, JMJD2A Tudor 8.4%, G9a inh 5.5%, BAZ2B inh inconclusive, HP1b binding inh 48.3% and Sfp PPTase inh -18.5%.
